In PubChem BioAssay (NCATS) one finds activity change, negative = cytotoxicity and Potency data, which are given here for 16 compounds.

Results filed as inconclusive are left out. A call without a number means that no potency is given here. Values without a mark were called inactive. Activity calls are given as the source filed them. The call rests on the fitted dose curve; in most records, active means well fitted inhibition curve with a large enough effect; inconclusive means small, poorly fitted or top-dose-only effect; inactive means flat fitted curve, though single readings scatter.
Potency means the concentration at half of the fitted maximal effect.

This experiment is described as follows: P-glycoprotein substrates identified in KB-8-5-11 adenocarcinoma cell line, qHTS therapeutic library screen (AID 1346987). Further: nearly all actives have a fitted effect of over 65% in size. The note with it: KB-8-5-11 (P-gp overexpressing) viability, CellTiter-Glo, 72 h; series mostly up to 44.5 µM. An outline of the steps: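 Steps: plate 500 KB-8-5-11 cells/well in DMEM + 10% FCS (colchicine removed); pin compounds in dose-response; incubate 72 h, 37 degree C, 5% CO2; add CellTiter-Glo, 5 min; read luminescence.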
In the case of `C[C@H]1CC[C@@]2(OC1)O[C@H]1CC3[C@@H]4CC[C@@H]5C[C@@H](O[C@@H]6O[C@H](CO)[C@@H](O[C@@H]7O[C@H](CO[C@@H]8OC[C@@H](O)[C@H](O)[C@H]8O)[C@@H](O[C@@H]8O[C@H](CO)[C@H](O)[C@H](O)[C@H]8O)[C@H](O)[C@H]7O)[C@H](O)[C@H]6O)CC[C@]5(C)C4CC[C@]3(C)[C@H]1[C@@H]2C` (stereo partly specified), the activity change, negative = cytotoxicity was 3.95% [at 9.29 µM].

As for `Cc1nc(C(=O)N2CCC[C@H]2Cc2nnc(-c3ccccc3)o2)c(-c2ccccc2F)s1`, the Potency entry was “inactive”.

Take `C=C(C)C1CCC2(C(=O)O)CCC3(C)C(CCC4C5(C)C(C=O)C(O)C(C)(C)C5CCC43C)C12` (stereo unspecified): the Potency result is “inactive”.

As to `C=C1C(=O)O[C@@H]2[C@H]1CCC(C)=C(CCC(=O)O)[C@@]2(C)O`, the Potency result was “inactive”.

With `O=C(O)CCc1nccc2c1[nH]c1ccccc12`, the Potency entry is “inactive”.

As for `COc1cc2c(cc1O)C1(Cc3ccc4c(c3C1O)OCO4)[N+](C)([O-])CC2` (stereo unspecified), the Potency entry was “inactive”.

In the case of `C=C1CC[C@@H]2[C@](C)(CO)[C@H](O)CC[C@@]2(C)[C@@H]1C/C=C1/C(=O)OCC1OC(=O)/C(=C/CO)C(O)C[C@@H]1C(=C)CC[C@@H]2[C@](C)(CO)[C@H](O)CC[C@]21C` (stereo partly specified), the Potency result was “inactive”.

For `Cc1cccc(N2CCN(C(=O)c3cc(S(=O)(=O)N(C)C)ccc3N3CCCC3)CC2)c1C`, the Potency entry is “inactive”.

`C=C1CCC2[C@](C)(CCC[C@@]2(C)C=O)[C@H]1CC/C(C)=C/CO` (stereo partly specified): the Potency entry is “inactive”.

`CN(C)c1cccc(Oc2cnc(Nc3cccc(O)c3)nc2)c1`: the Potency result is “inactive”.

As to `COCCCNC(=O)c1ccc(Cn2c(=O)c3ccccc3n(Cc3ccc(C(C)C)cc3)c2=O)cc1`, the Potency result is “inactive”.

As for `O=C(/C=C/c1ccccc1O)O[C@@H]1O[C@H](CO)[C@@H](O)[C@H](O)[C@H]1O`, the Potency entry was “inactive”.

As for `CCOC(=O)CCNc1cc(N2CCc3ccccc3CC2)nc(-c2cccnc2)n1`, the Potency entry is “inactive”.

For the compound `COc1ccc(CN2CCN(CCCSc3cc(C(C)(C)C)c(O)c(C(C)(C)C)c3)CC2)c(OC)c1OC`, the activity change, negative = cytotoxicity is -16.1% [at 9.29 µM].

`Cn1ncc(Cl)c1-c1cc(C(=O)N[C@H](CN)Cc2ccc(F)c(F)c2)oc1Cl`: the Potency is 16.4 µM (active).

As for `COc1ccc(C(=O)O[C@H]2C=COC=C3C=C4C(=O)N(C)C(=S)C(=O)N4[C@@H]32)cc1Oc1cc(C=O)ccc1O`, the Potency entry was “inactive”.
